PLC-beta3 inh – PLC-beta3 (human) inhibition, primary screen; Purified PLC-beta3, fluorogenic substrate, fluorescence; actives 0.18% (n = 370,000); Q01970; AID 720704; inhibition, % at 12.2 µM; in the data active = inhibition above about 11%
PLC-gamma1 inh – PLC-gamma1 (human) inhibition, primary screen. AID 720700. inhibition, % at 12.2 µM. actives 0.84% (n = 370,000). purified PLC-gamma1, fluorogenic substrate, fluorescence; in the data active = inhibition above about 9.5%
KLK7 zymogen act – activators of human kallikrein-7 zymogen | purified proKLK7, EDANS-DABCYL substrate fluorescence; 100% is mature enzyme control, 0% vehicle | P49862 | actives 0.9% (n = 370,000) | activation, % at 7 µM | AID 652039;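 active = activation above the mean of all tested compounds plus 3 SD, computed per campaign excluding outliers beyond control limits, cut at about 13% in these data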
ADAM10 inh – ADAM10 inhibition, QFRET primary screen; O14672; recombinant ADAM10, EDANS/DABCYL FRET peptide cleavage, 3 h; inhibition, % at 7 µM; actives 0.62% (n = 370,000); AID 720582;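 active = inhibition above a per-campaign cutoff equal to the mean of compounds falling between control-based bounds plus 3 SD, cut at about 20% in these data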
Target sequence (O14672 214-748 limits assumed): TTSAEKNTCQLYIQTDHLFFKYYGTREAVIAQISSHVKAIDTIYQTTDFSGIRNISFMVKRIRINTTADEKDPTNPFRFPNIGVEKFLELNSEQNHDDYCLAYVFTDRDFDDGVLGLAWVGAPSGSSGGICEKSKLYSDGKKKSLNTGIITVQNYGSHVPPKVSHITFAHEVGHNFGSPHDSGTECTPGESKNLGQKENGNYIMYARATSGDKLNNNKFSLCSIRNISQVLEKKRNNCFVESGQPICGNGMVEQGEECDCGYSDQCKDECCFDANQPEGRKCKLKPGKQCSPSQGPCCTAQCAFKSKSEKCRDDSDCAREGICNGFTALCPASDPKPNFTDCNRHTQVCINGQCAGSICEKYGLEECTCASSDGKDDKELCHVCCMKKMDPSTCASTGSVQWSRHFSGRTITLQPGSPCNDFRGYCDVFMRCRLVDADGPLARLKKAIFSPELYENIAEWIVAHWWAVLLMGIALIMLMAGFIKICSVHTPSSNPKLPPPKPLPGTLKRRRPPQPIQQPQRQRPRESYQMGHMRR
ADAM17 inh – inhibitors of human ADAM17; P78536; recombinant ADAM17, EDANS/DABCYL FRET peptide cleavage; inhibition, % at 6.95 µM; actives 0.83% (n = 370,000); AID 720648;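 active = inhibition above the mean of compounds lying between control limits plus 3 SD, set per campaign, cut at about 8.5% in these data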
ADAM10 counter – inhibits human ADAM10 in ADAM17 exosite counter-screen; shares compounds with ADAM17 inh; recombinant ADAM10, EDANS/DABCYL FRET peptide cleavage, 3 h; inhibition, % at 6.95 µM; actives 47% (n = 2,900); AID 743256;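 active = mean inhibition over the triplicate runs exceeds the activity threshold set in the earlier primary screen, cut at about 20% in these data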
ADAM17 confirm – confirmation of inhibitors of human ADAM17; shares compounds with ADAM17 inh; recombinant ADAM17, EDANS/DABCYL QFRET peptide cleavage; inhibition, % at 6.95 µM; actives 65% (n = 2,900); AID 743257;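 active = mean inhibition across replicates above the hit cutoff set in the primary screen, cut at about 8.5% in these data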
Hits are given with their value; - = inactive; . = no result given. In the library only some 2.9% were active in any assay of this set; here they are far more common.

SMILES	PLC-beta3 inh	PLC-gamma1 inh	KLK7 zymogen act	ADAM10 inh	ADAM17 inh	ADAM10 counter	ADAM17 confirm
OCc1ccnc2c(O)cccc12	-	-	-	-	8.9	-	-
COC(=O)c1cc(-c2cc3ccccc3s2)c(=O)n2c1CCC2	-	-	-	-	-	.	.
COc1ccc(CNS(=O)(=O)/C=C/c2ccc(F)cc2CNC(=O)OC(C)(C)C)cc1	-	-	-	-	-	.	.
COC(CNC(=O)CN1CCN(Cc2ccc(F)cc2Cl)C1=O)OC	-	-	-	-	-	.	.
C[C@@H](NC(=O)C[C@@H]1C[C@@H]2c3cc(NS(=O)(=O)c4ccc(F)cc4)ccc3O[C@@H]2[C@@H](CO)O1)c1ccccc1	-	-	-	-	-	.	.
Cc1ccc(S(=O)(=O)NCC(=O)OCC(=O)Nc2ccc(C)c(S(=O)(=O)N3CCOCC3)c2)cc1	-	-	-	-	-	.	.
O=C(COC(=O)C1CCN(S(=O)(=O)c2ccc3c(c2)OCCO3)CC1)Nc1ccc(C(F)(F)F)cc1	-	-	-	-	8.7	-	11
COc1ccc(N(C)S(=O)(=O)c2cccc(C(=O)OC(C(=O)Nc3cc(C)cc(C)c3)c3ccccc3)c2)cc1 (stereo not drawn)	-	-	-	-	8.6	-	13
Cc1ccc(S(=O)(=O)Nc2ccc3c(c2)n(C)c(=O)n3C)c(C)c1	-	-	-	-	-	.	.
COc1ccc(NC(=O)c2cccc(N3C(=O)C4C5CCC(C5)C4C3=O)c2)cc1 (stereo not drawn)	-	-	-	-	11	-	-
Cc1cccc(C)c1NC(=O)CNc1ccccc1	-	-	-	-	11	-	-
Nc1nc(N(Cc2ccccc2)Cc2ccccc2)nc(C(F)(F)F)n1	-	-	-	-	9.1	-	8.9
O=C(O)c1ccc(NC(=O)c2cccc(N3C(=O)C4C5CCC(C5)C4C3=O)c2)cc1 (stereo not drawn)	-	-	-	-	-	.	.
Cc1[nH]c2ccccc2c1/C=C/c1cc[n+](C)cc1	-	-	-	-	9.4	-	-
NC(CSC1(c2cccc3ccccc23)c2ccccc2-c2ccccc21)C(=O)O (stereo not drawn)	-	-	-	-	10	-	10
COc1ccc(-c2c(C)oc3c(CN4CCCC(C)C4)c(O)ccc3c2=O)cc1OC (stereo not drawn)	-	-	-	-	-	.	.
Clc1ccc(OCc2nc(-c3ccccn3)n[nH]2)cc1	-	-	-	-	9.4	-	-
C[C@H](CO)N1C[C@H](C)[C@@H](CN(C)C)Oc2c(NC(=O)CCC(F)(F)F)cccc2C1=O	-	-	-	-	10.0	-	-
NC(c1cccc(F)c1)c1nc(-c2ccc(Cl)cc2)cs1 (stereo not drawn)	-	-	-	-	-	.	.
CC1CCC2(CC1)NC(=O)N(CC(=O)NCc1ccc(Cl)cc1)C2=O (stereo not drawn)	-	-	-	-	-	.	.
CC(C)(C)N(Cc1cn(Cc2ccccc2)nn1)S(=O)(=O)c1ccccc1Br	-	-	-	-	-	.	.
CC(C)c1ccc(S(=O)(=O)N2CCN(C(=S)NCc3ccco3)CC2)cc1	-	-	-	-	9.5	28	17
COCC(C)n1c(SCc2nc3ccccc3c(=O)[nH]2)nc2ccccc2c1=O (stereo not drawn)	-	-	-	-	-	.	.
CC(C)(C)NC(=O)CSc1nc(-c2ccc(F)cc2)cs1	-	-	-	-	9.1	-	-
CN(c1ccc(OCc2ccc([N+](=O)[O-])cc2)cc1)S(=O)(=O)c1ccccc1	-	-	-	-	9.3	-	13
CC(C)OCCCn1c(-c2ccco2)nc2nc3ccccc3nc21	-	-	-	-	-	.	.
COc1ccc2[nH]c3c(c2c1)CCN1C(=O)C(CC(=O)NC/C=C(\C)CCC=C(C)C)C[C@H](C(=O)N2CCOCC2)[C@@]31CCC1CCCC1 (stereo partly drawn)	-	-	-	-	-	.	.
COc1cc(NC(=O)c2ccc(S(=O)(=O)N(C)c3ccccc3OC)cc2)cc(OC)c1	-	-	-	-	9.4	25	13
Cc1cc(SCCOc2ccccc2)nc(N)n1	-	-	-	-	11	-	-
Cc1noc(C)c1COc1ccc(C(=O)N2CCCC(C(N)=O)C2)cc1 (stereo not drawn)	-	-	-	-	-	.	.

Screening results from PubChem.
